Values joined by “and” are separate entries in the source; they are usually repeats but may differ in a detail not shown here. Identical values can stand only once. The whole screen tested about 5,500 compounds, of which about 2,000 (36%) were called active. About 18% were inconclusive and are not listed. No stated cut-off is given here; in the data, active means normalized growth mostly below about 0.91 (no sharp cut-off); inconclusive means no clear call, values can overlap the other calls; inactive means mostly above about 0.92. This is one part of the list.
Assay: chemical genetic growth profiling, strain panel (AID 1159580);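 further: tested at 20 µM; growth read once vehicle control cultures reached saturation at 30 °C; 1 = growth at the plate median or of vehicle wells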
Settings: S. cerevisiae deletion strains, growth OD

Compound: Oc1c(Cl)cc(Cl)cc1Sc1cc(Cl)cc(Cl)c1O
- normalized growth (locus YAL021C, strain ccr4, stronger effect = lower value): 0.067 (active)
- normalized growth (locus YAL026C, strain drs2, stronger effect = lower value): 0.0634 (active)
- normalized growth (locus YAL030W, strain snc1, stronger effect = lower value): 0.0557 (active)
- normalized growth (locus YBL061C, strain skt5, stronger effect = lower value): 0.0575 (active)
- normalized growth (locus YBR009C, strain hhf1, stronger effect = lower value): 0.061 (active)
- normalized growth (locus YBR021W, strain FUR4, stronger effect = lower value): 0.989 (inactive)
- normalized growth (locus YBR023C, strain chs3, stronger effect = lower value): 0.0607 (active)
- normalized growth (locus YBR171W, strain sec66, stronger effect = lower value): 0.077 (active)
- normalized growth (locus YBR229C, strain ROT2, stronger effect = lower value): 0.998 (inactive)
- normalized growth (locus YBR231C, strain swc5, stronger effect = lower value): 0.0615 (active)
- normalized growth (locus YBR279W, strain paf1, stronger effect = lower value): 0.0577 (active)
- normalized growth (locus YCL011C, strain gbp2, stronger effect = lower value): 0.0589 (active)
- normalized growth (locus YCL016C, strain dcc1, stronger effect = lower value): 0.064 (active)
- normalized growth (locus YCL029C, strain bik1, stronger effect = lower value): 0.964 (inactive)
- normalized growth (locus YCL069W, strain vba3, stronger effect = lower value): 0.0603 (active)
- normalized growth (locus YCR088W, strain abp1, stronger effect = lower value): 0.0604 (active)
- normalized growth (locus YDL005C, strain med2, stronger effect = lower value): 0.0721 (active)
- normalized growth (locus YDL035C, strain GPR1, stronger effect = lower value): 1.05 (inactive)
- normalized growth (locus YDL040C, strain nat1, stronger effect = lower value): 0.0555 (active)
- normalized growth (locus YDL074C, strain BRE1, stronger effect = lower value): 0.979 (inactive)
- normalized growth (locus YDL101C, strain DUN1, stronger effect = lower value): 0.978 (inactive)
- normalized growth (locus YDL185W, strain tfp1, stronger effect = lower value): 0.966 (inactive)
- normalized growth (locus YDL192W, strain arf1, stronger effect = lower value): 0.992 (inactive)
- normalized growth (locus YDR001C, strain nth1, stronger effect = lower value): 0.0578 (active)
- normalized growth (locus YDR069C, strain doa4, stronger effect = lower value): 0.0618 (active)
- normalized growth (locus YDR101C, strain arx1, stronger effect = lower value): 0.978 (inactive)
- normalized growth (locus YDR137W, strain rgp1, stronger effect = lower value): 0.09 (active)
- normalized growth (locus YDR150W, strain NUM1, stronger effect = lower value): 0.982 (inactive)
- normalized growth (locus YDR159W, strain sac3, stronger effect = lower value): 0.0888 (active)
- normalized growth (locus YDR162C, strain NBP2, stronger effect = lower value): 1.01 (inactive)
- normalized growth (locus YDR195W, strain ref2): 0.123 (active)
- normalized growth (locus YDR297W, strain sur2, stronger effect = lower value): 0.0581 (active)
- normalized growth (locus YDR318W, strain mcm21, stronger effect = lower value): 0.98 (inactive)
- normalized growth (locus YDR334W, strain swr1, stronger effect = lower value): 0.0632 (active)
- normalized growth (locus YDR335W, strain msn5, stronger effect = lower value): 0.0596 (active)
- normalized growth (locus YDR388W, stronger effect = lower value): 0.983 (inactive)
- normalized growth (locus YDR392W, strain spt3, stronger effect = lower value): 0.081 (active)
- normalized growth (locus YDR502C, strain sam2, stronger effect = lower value): 0.985 (inactive)
- normalized growth (locus YEL003W, strain gim4, stronger effect = lower value): 0.0535 (active)
- normalized growth (locus YEL037C, strain rad23, stronger effect = lower value): 0.0573 (active)
- normalized growth (locus YEL061C, strain CIN8 (second series), stronger effect = lower value): 0.0607 (active)
- normalized growth (locus YEL061C, strain CIN8, stronger effect = lower value): 0.988 (inactive)
- normalized growth (locus YER015W, strain faa2, stronger effect = lower value): 0.0587 (active)
- normalized growth (locus YER016W, strain bim1, stronger effect = lower value): 0.0576 (active)
- normalized growth (locus YER110C, stronger effect = lower value): 0.964 (inactive)
- normalized growth (locus YER111C, strain swi4, stronger effect = lower value): 0.0718 (active)
- normalized growth (locus YER155C, strain BEM2 (second series), stronger effect = lower value): 0.0937 (active)
- normalized growth (locus YER155C, strain BEM2, stronger effect = lower value): 0.985 (inactive)
- normalized growth (locus YER167W, strain BCK2, stronger effect = lower value): 0.996 (inactive)
- normalized growth (locus YFR010W, strain ubp6, stronger effect = lower value): 0.0679 (active)
- normalized growth (locus YGL078C, strain dbp3, stronger effect = lower value): 0.984 (inactive)
- normalized growth (locus YGL086W, strain mad1, stronger effect = lower value): 0.995 (inactive)
- normalized growth (locus YGL167C, strain pmr1, stronger effect = lower value): 0.0712 (active)
- normalized growth (locus YGL173C, strain kem1, stronger effect = lower value): 0.0685 (active)
- normalized growth (locus YGL227W, strain vid30, stronger effect = lower value): 0.0624 (active)
- normalized growth (locus YGL240W, strain doc1, stronger effect = lower value): 0.0755 (active)
- normalized growth (locus YGL248W, strain PDE1, stronger effect = lower value): 0.981 (inactive)
- normalized growth (locus YGL253W, strain hxk2, stronger effect = lower value): 0.0537 (active)
- normalized growth (locus YGR078C, strain PAC10, stronger effect = lower value): 0.981 (inactive)
- normalized growth (locus YGR135W, strain pre9, stronger effect = lower value): 0.98 (inactive)
- normalized growth (locus YGR229C, strain SMI1, stronger effect = lower value): 1.02 (inactive)
- normalized growth (locus YGR252W, strain gcn5, stronger effect = lower value): 1.03 (inactive)
- normalized growth (locus YHR013C, strain ard1, stronger effect = lower value): 0.105 (active)
- normalized growth (locus YHR027C, strain rpn1, stronger effect = lower value): 0.0591 (active)
- normalized growth (locus YHR030C, strain SLT2, stronger effect = lower value): 0.99 (inactive) and 0.152 (active)
- normalized growth (locus YHR079C, strain IRE1 (second series), stronger effect = lower value): 0.966 (inactive)
- normalized growth (locus YHR079C, strain IRE1, stronger effect = lower value): 0.129 (active)
- normalized growth (locus YHR094C, strain hxt1, stronger effect = lower value): 0.976 (inactive)
- normalized growth (locus YHR129C, strain ARP1, stronger effect = lower value): 0.994 (inactive)
- normalized growth (locus YHR142W, strain chs7, stronger effect = lower value): 0.0784 (active)
- normalized growth (locus YHR200W, strain rpn10, stronger effect = lower value): 0.97 (inactive)
- normalized growth (locus YIL066C, strain RNR3, stronger effect = lower value): 1.01 (inactive)
- normalized growth (locus YIL073C, strain SPO22, stronger effect = lower value): 0.942 (inactive)
- normalized growth (locus YIL125W, strain kgd1, stronger effect = lower value): 0.996 (inactive)
- normalized growth (locus YIR030C, strain dcg1, stronger effect = lower value): 1.01 (inactive)
- normalized growth (locus YJL092W, strain hpr5, stronger effect = lower value): 0.0598 (active)
- normalized growth (locus YJL095W, strain BCK1 (second series), stronger effect = lower value): 0.0564 (active)
- normalized growth (locus YJL095W, strain BCK1, stronger effect = lower value): 0.951 (inactive) and 0.106 (active)
- normalized growth (locus YJL115W, strain asf1, stronger effect = lower value): 0.0719 (active)
- normalized growth (locus YJL129C, strain trk1, stronger effect = lower value): 0.0818 (active)
- normalized growth (locus YJL134W, strain LCB3, stronger effect = lower value): 0.989 (inactive)
- normalized growth (locus YJL154C, strain vps35, stronger effect = lower value): 0.0607 (active)
- normalized growth (locus YJL164C, strain tpk1, stronger effect = lower value): 0.0913 (active)
- normalized growth (locus YJL166W, strain qcr8, stronger effect = lower value): 0.0591 (active)
- normalized growth (locus YJL168C, strain set2, stronger effect = lower value): 0.984 (inactive)
- normalized growth (locus YJL187C, strain SWE1 (second series), stronger effect = lower value): 0.969 (inactive)
- normalized growth (locus YJR043C, strain POL32, stronger effect = lower value): 1.05 (inactive)

Reference: PubChem BioAssay AID1159580 (chemical genetic matrix, 2015)
